# In article PMC4336329 (PLoS ONE, 2015):
# In all, about 310,000 compounds went through this assay and about 2,200 (0.71%) showed an effect of 50% or more. Effects have a minus sign here. Shown is part of a subset that was picked to be rich in strong results.
# Biological target: human ether-à-go-go-related gene (hERG) potassium channel (human, UniProt Q12809)
# Assay: primary screen, population patch clamp on CHO cells stably expressing hERG; higher = less effect of the substance
# human ether-à-go-go-related gene (hERG) potassium channel, sequence (Q12809 whole entry, looked up): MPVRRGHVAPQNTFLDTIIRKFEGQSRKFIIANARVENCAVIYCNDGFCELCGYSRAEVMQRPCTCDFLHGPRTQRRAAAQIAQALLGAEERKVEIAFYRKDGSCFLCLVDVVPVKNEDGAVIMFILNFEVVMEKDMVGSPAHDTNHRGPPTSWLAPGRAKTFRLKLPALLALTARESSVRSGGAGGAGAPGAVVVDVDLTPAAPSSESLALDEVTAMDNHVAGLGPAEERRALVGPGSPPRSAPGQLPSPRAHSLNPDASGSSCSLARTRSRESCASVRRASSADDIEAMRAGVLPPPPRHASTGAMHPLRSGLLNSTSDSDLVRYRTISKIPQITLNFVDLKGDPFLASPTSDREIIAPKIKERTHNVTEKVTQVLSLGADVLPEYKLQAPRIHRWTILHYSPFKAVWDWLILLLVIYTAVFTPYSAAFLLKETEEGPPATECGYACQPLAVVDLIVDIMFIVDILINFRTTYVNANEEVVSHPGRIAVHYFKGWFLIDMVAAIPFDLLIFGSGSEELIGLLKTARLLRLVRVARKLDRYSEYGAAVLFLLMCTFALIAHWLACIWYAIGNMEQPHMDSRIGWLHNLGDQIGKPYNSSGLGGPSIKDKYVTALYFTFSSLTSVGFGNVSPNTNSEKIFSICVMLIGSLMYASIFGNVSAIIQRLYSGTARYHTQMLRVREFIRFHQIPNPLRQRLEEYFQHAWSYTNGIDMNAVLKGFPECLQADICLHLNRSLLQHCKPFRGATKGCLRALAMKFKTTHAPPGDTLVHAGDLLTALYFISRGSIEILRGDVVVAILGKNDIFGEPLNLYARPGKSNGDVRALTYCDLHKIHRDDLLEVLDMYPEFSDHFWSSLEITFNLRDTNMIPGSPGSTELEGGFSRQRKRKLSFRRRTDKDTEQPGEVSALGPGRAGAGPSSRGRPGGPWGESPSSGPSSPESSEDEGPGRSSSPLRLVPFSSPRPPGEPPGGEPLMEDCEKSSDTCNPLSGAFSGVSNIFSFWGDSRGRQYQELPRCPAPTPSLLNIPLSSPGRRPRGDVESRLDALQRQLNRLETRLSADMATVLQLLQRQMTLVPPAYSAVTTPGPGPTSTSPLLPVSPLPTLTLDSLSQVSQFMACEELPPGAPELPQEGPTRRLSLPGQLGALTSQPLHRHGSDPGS
row,Compound,"hERG current change (%, negative = inhibition) at 1uM [%]"
1,N#Cc1cccc(NC(=O)COc2ccc(-n3ccnc3)cc2)c1,-51
2,Cc1nc2cc3nc(C)sc3cc2s1,3.19
3,COc1cccc(CN2CCC(C(=O)N3CCN(c4ccccc4F)CC3)CC2)c1,-20.8
4,CN(C)C(C)(C)C#CCC(c1ccccc1)c1ccccc1.Cl,5.49
5,O=C(CN1CCN(Cc2ccc(F)cc2)CC1)Nc1nc2ccccc2s1,-54
6,COc1ccc(CCC(=O)N2CCN(C3CCCCC3)CC2)cc1,-56.7
7,Cc1ccc(CN2CCN(Cc3ccncc3)CC2CCO)o1 (centres unmarked),-1.98
8,CCOC(=O)C1CCN(C(=O)CSC2=NCCS2)CC1,8.93
9,CC1CCc2c(sc3c2C2=NS(=O)(=O)CCN2C=N3)C1 (centres unmarked),15
10,COc1ccc(C(=O)NC2CC3CCCC(C2)N3CC(C)C)cc1 (centres unmarked),-13.5
11,CC(CN1CCC(n2nccc2NC(=O)C2CCCC2)CC1)c1ccccc1 (centres unmarked),2.95
12,COc1cc(NC(=O)c2ccc(F)cc2)c(OC)cc1NC(=O)CN1CCOCC1,3.57
13,COc1ccccc1N1CCN(Cc2ccc(SC)cc2)CC1.O=C(O)C(=O)O,-53.8
14,O=C1N(Cc2cccc(Cl)c2)C[C@@H]2C[C@@H](c3ccccn3)N3CCC[C@@]123,7.23
15,COc1ccc(CN(C(=O)COc2ccccc2)c2ccccc2C(=O)O)cc1,22
16,Cc1ccc(OC(F)F)c(NC(=O)Nc2ccc3c(c2)OCO3)c1,19.9
17,N#Cc1c(NC(=O)CSc2nc3ccccc3s2)sc2c1CCCC2,9.38
18,CC(C)Cn1c(CN2CCN(C)C(CCO)C2)nc2ccccc21 (centres unmarked),12.7

row,Compound,"hERG current change (%, negative = inhibition) at 1uM [%]"
1,O=C(CCn1c(=O)[nH]c2ccsc2c1=O)N1CCN(c2cccc(Cl)c2)CC1,-6.52
2,COc1ccc(CCNC2CC(=O)N(CCc3ccc(OC)c(OC)c3)C2=O)cc1 (centres unmarked),7.42
3,CCOc1ccc(OCC(=O)Nc2ccc(OC)cc2[N+](=O)[O-])cc1,8.89
4,CN1CCN(c2cnn(-c3ccccc3)c(=O)c2Br)CC1,13.2
5,Cc1[nH]n(-c2ccc([N+](=O)[O-])cc2)c(=O)c1C=NCCN1CCN(C(=O)C(C)C)CC1,-19.5
6,CCN1CCN(C(c2ccc(OC)cc2)c2nnnn2Cc2ccc3c(c2)OCO3)CC1.Cl (centres unmarked),-17.4
7,COc1ccc(CN2CCC(C(=O)N3CCN(c4ccccc4F)CC3)CC2)cc1OC,3.9
8,CC1CCN(CCCCOc2ccccc2F)CC1.O=C(O)C(=O)O,7.61
9,CCC(C)N(C(=O)COC(=O)c1nc2nc(C)cc(C)n2n1)C1CCS(=O)(=O)C1 (centres unmarked),21.2
10,COc1ccc(C(=O)N2CCN(CCc3ccccc3)CC2)cc1[N+](=O)[O-],-73.5
11,Cc1ccc(NC(=O)c2ccncc2)cc1S(=O)(=O)N(C)C,0.0196
12,COc1ccc(S(=O)(=O)Nc2ccc(Cc3ccncc3)cc2)cc1OC,7.28
13,Br.COc1ccccc1NS(=O)(=O)c1cc(N2Cc3ccccc3C2=N)ccc1N1CCOCC1,-61.2
14,Cc1cc(O)c(C(C)C)cc1NS(=O)(=O)c1ccccc1,10.4
15,NC(=O)NCc1ccc(F)cc1,4.8
16,O=C(N/C(=C/c1cn(-c2ccccc2)nc1-c1ccccc1)C(=O)N1CCOCC1)c1ccc(Cl)cc1Cl,24.2
17,O=C1c2ccc3c4c(ccc(c24)C(=O)N1NC(=O)C(F)(F)F)CC3,10.1
